Data published in article PMC11062922 (Nature Chemical Biology, 2023).
Like-named read-outs stand apart in the source and are kept apart here.

Tests used:
Set-up in all cases: species or system human, MV4-11 + K-562 + COLO205 + SK-N-BE2 + OVCAR-8
[1] = tested on: GRK6; conditions: read-out: apparent Kd, n = 1
[2] = tested on: PIK3CB; conditions: read-out: apparent Kd, compound concentrations: 100 nM and 1000 nM (sheet 'Samples'), n = 1
[3] = tested on: PIM3; conditions: read-out: apparent Kd, compound concentrations: 100 nM and 1000 nM (sheet 'Samples'), n = 1
[4] = tested on: RIPK3; conditions: read-out: apparent Kd; compound concentrations: 100 nM and 1000 nM (sheet 'Samples'), CATDS: 1.26623913156397E-2; n = 1
[5] = tested on: MAP3K6; conditions: read-out: apparent Kd, compound concentrations: 100 nM and 1000 nM (sheet 'Samples'), n = 1
[6] = tested on: CAMK2B; conditions: read-out: apparent Kd, compound concentrations: 100 nM and 1000 nM (sheet 'Samples'), n = 1
[7] = tested on: CAMK2G; conditions: read-out: apparent Kd; compound concentrations: 100 nM and 1000 nM (sheet 'Samples'), CATDS: 2.3496297830239501E-2; n = 1
[8] = tested on: ADRBK1; conditions: read-out: apparent Kd, n = 1
[9] = tested on: CDK12; conditions: read-out: apparent Kd, compound concentrations: 100 nM and 1000 nM (sheet 'Samples'), n = 1
[10] = tested on: CDK4; conditions: read-out: apparent Kd, compound concentrations: 100 nM and 1000 nM (sheet 'Samples'), n = 1
[11] = tested on: MDN1; conditions: read-out: apparent Kd, n = 1
[12] = tested on: PLK1; conditions: read-out: apparent Kd, compound concentrations: 100 nM and 1000 nM (sheet 'Samples'), n = 1
[13] = tested on: PRKCZ; conditions: read-out: apparent Kd; compound concentrations:100 nM and 1000 nM (sheet 'Samples'); n = 1
[14] = tested on: MAP3K1; conditions: read-out: apparent Kd, n = 1
[15] = tested on: PI4KB; conditions: read-out: apparent Kd; compound concentrations: 100 nM and 1000 nM (sheet 'Samples'), CATDS: 7.0031928225578105E-2; n = 1
[16] = compound concentrations:100 nM and 1000 nM (sheet 'Samples')

CCn1c(-c2cccnc2O)nc2cnccc21 [SB-736715]
potency estimated from few doses ([1]; compound concentrations: 100 nM and 1000 nM (sheet 'Samples'), CATDS: 1.19944612945155E-2): 2.19 µM | potency estimated from few doses ([2]; CATDS: 1.6268370150171501E-2): 1.1 µM | potency estimated from few doses ([3]; CATDS: 1.44947330035029E-2): 1.39 µM | potency estimated from few doses [4]: 1.9 µM

FC(F)(F)c1ccc(-c2ncn(CCCN3CCOCC3)c2-c2ccncc2)cc1 [SB-217780]
potency estimated from few doses ([5]; CATDS: 0.20378278704682301): 1.72 µM

COc1cc[nH]c1/C=C1\C(=O)Nc2ccc(F)c(C#CC3(O)CCNCC3)c21.Cl [RO0282986-001]
potency estimated from few doses ([6]; CATDS: 2.6528417916085501E-2): 0.123 µM | potency estimated from few doses [7]: 0.154 µM

Cc1cc(-c2ccnc(Nc3cccc(C#N)c3)n2)cc(C)c1O [GSK1440913A]
potency estimated from few doses ([8]; compound concentrations: 100 nM and 1000 nM (sheet 'Samples'), CATDS: 7.8557926604231804E-2): 1.43 µM

CCN(CC)Cc1ccc(Nc2nccc(-c3cnn4ncccc34)n2)cc1 [GW780056X]
potency estimated from few doses ([9]; CATDS: 2.2557982772038999E-2): 0.899 µM | potency estimated from few doses ([10]; CATDS: 1.9618421656054302E-2): 1.42 µM

Cl.Cl.NC(CNC(=O)c1cc(Br)c(-c2ccnc3[nH]ccc23)s1)c1ccccc1.NC(CNC(=O)c1cc(Br)c(-c2ccnc3[nH]ccc23)s1)c1ccccc1 (centres unmarked) [GSK1322949A]
potency estimated from few doses ([10]; CATDS: 3.2269694765046902E-2): 1.03 µM | potency estimated from few doses ([11]; compound concentrations: 100 nM and 1000 nM (sheet 'Samples'), CATDS: 2.3593450099353701E-2): 2.3 µM | potency estimated from few doses ([12]; CATDS: 2.70929722302506E-2): 1.55 µM

CC(C)Nc1cc(-c2ccc3c(N)n[nH]c3c2)nc(N)n1 [GSK2221681A]
potency estimated from few doses [13]: 1.52 µM

CNCc1ccc(-c2cc(-c3nc(-c4ccc(S(=O)(=O)C(C)C)cc4)cnc3N)on2)cc1 [VE-822]
potency estimated from few doses [14, 16]: 1.26 µM

Cc1ccccc1C1=C(c2cn(C)c3ccccc23)C(=O)NC1=O [RO0317612-000]
potency estimated from few doses ([6]; CATDS: 0.21692870054448801): 0.479 µM

COc1cc(Nc2nccc(N3CCC(NC(=O)c4cccc(NC(C)=O)c4)C3)n2)cc(OC)c1OC (centres unmarked) [GSK1379754A]
potency estimated from few doses ([3]; CATDS: 9.0008616948043199E-2): 1.47 µM

O=C(O)C(F)(F)F.O=C(O)C(F)(F)F.O=c1[nH]ccc2nc(N[C@@H]3CCCNC3)nc(Nc3ccc(S(=O)(=O)N4CCOCC4)cc3)c12.O=c1[nH]ccc2nc(N[C@@H]3CCCNC3)nc(Nc3ccc(S(=O)(=O)N4CCOCC4)cc3)c12 [GSK2177277A]
potency estimated from few doses ([10]; CATDS: 6.3800508588872503E-3): 1.6 µM

NS(=O)(=O)c1ccc(NC=C2C(=O)Nc3ccc4ncsc4c32)cc1 [GW589933X]
potency estimated from few doses ([9]; CATDS: 1.98005897918999E-2): 1.01 µM

Cl.Cl.NCC(NCc1ccc(-c2ccnc3[nH]ccc23)s1)c1ccccc1.NCC(NCc1ccc(-c2ccnc3[nH]ccc23)s1)c1ccccc1 (centres unmarked) [GSK1321565A]
potency estimated from few doses [1, 16]: 1.6 µM

Nc1nc(-c2ccc3c(N)n[nH]c3c2)cc(N2CCCC(NC(=O)c3ccccc3)C2)n1 (centres unmarked) [GSK2286775B]
potency estimated from few doses [8, 16]: 2.05 µM | potency estimated from few doses [11, 16]: 1.29 µM

CC(C)N1CC(=O)N(C)c2cnc(Nc3cccc(S(=O)(=O)CCN4CCOCC4)c3)nc21 [BI00009348]
potency estimated from few doses ([14]; compound concentrations: 100 nM and 1000 nM (sheet 'Samples'), CATDS: 5.2672429134220697E-2): 1.56 µM | potency estimated from few doses ([5]; CATDS: 7.2828700738199706E-2): 0.698 µM

Nc1nccc(-c2ccc3c(N)n[nH]c3c2)n1 [GSK1034945A]
potency estimated from few doses [13]: 1.83 µM

CCn1c(-c2nonc2N)nc2cncc(Br)c21 [SB-738004]
potency estimated from few doses [13]: 0.544 µM

CCC(CC)(CC)n1cnc2c(N)ncnc21 [SKF-97620]
potency estimated from few doses [15]: 0.17 µM | potency estimated from few doses ([2]; CATDS: 4.8769305637968503E-2): 0.337 µM | potency estimated from few doses ([12]; CATDS: 2.3248772158463601E-2): 2.3 µM
